Screening data (PubChem)
Bim-Mcl-1 = inhibitors of Bim-Mcl-1 interaction, human | Q07820 | Bead-based flow cytometry, Bim peptide-Mcl-1 binding | inhibition, % at 10 µM | hit rate 0.1% among 190,000 | AID 1009; in the data active = inhibition above about 40%;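 note: 0% = no compound tracer wells and 100% = peptide blocker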
TLR4 MyD88 comp = blocks binding of human TLR4 to MyD88. O00206+Q99836. HeLa CL3-4 TLR4/MyD88 BLA complementation, FRET ratio. inhibition, % at 8.4 µM. hit rate 0.18% among 200,000. AID 861; in the data active = inhibition above about 25%;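 note: 0% = vehicle and 100% = reference inhibitor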
TLR9-MyD88 block = blocks human TLR9 binding to MyD88. CHO BLA complementation TLR9-MyD88, CCF4 FRET ratio. inhibition, % at 4.98 µM. hit rate 0.21% among 340,000. AID 504734;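 active = inhibition above the mean over all tested compounds plus 3 SD, cut at about 21% in these data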;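 note: 0% = DMSO only wells and 100% = clavulanate BLA inhibitor control wells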
Mcl1-Bid inh = disrupts binding of human Mcl-1 to Bid peptide. Q07820. TR-FRET Mcl-1/Bid-Dy647 peptide binding, 1536-well. inhibition, % at 21.7 µM. hit rate 0.97% among 220,000. AID 1021;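 active = compounds that cut the binding signal by more than half at the single screening dose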;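 note: His-tagged Mcl-1 with europium anti-His antibody binding Bid BH3 peptide; 0% = Mcl-1 plus peptide wells and 100% = peptide-only wells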
NOD2-RIPK2 inh = blocks binding of human NOD2 to RIPK2; O43353; CHO BLA complementation NOD2-RIPK2, CCF4 ratio; inhibition, % at 4.98 µM; hit rate 0.38% among 360,000; in the data active = inhibition above about 21%;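 note: 0% = vehicle only and 100% = reference blocker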
Target sequence (O43353 whole entry, looked up): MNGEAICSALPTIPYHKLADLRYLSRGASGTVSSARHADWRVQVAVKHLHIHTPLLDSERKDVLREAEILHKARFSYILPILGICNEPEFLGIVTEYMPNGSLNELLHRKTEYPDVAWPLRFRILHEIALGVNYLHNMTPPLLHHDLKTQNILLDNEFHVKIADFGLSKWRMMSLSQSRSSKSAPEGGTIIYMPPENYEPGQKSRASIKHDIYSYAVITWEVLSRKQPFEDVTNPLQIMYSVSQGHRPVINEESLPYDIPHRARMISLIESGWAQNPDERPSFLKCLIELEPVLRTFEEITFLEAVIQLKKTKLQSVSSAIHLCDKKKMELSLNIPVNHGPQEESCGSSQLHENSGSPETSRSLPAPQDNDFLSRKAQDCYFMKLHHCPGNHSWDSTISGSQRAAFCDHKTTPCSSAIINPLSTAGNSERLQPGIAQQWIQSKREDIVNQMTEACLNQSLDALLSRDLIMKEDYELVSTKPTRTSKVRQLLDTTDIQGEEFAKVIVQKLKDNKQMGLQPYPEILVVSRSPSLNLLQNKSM
Mcl1 Noxa PPI = Mcl-1/Noxa interaction inhibition. TR-FRET Mcl-1/Noxa peptide binding, 2 h. inhibition, % at 21.7 µM. hit rate 1.5% among 220,000. AID 1022;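 active = compounds that cut the protein-peptide binding signal by more than 50% relative to plate controls in a single-dose test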;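 note: His-tagged Mcl-1 with rhodamine Noxa BH3 peptide and terbium anti-His antibody; 0% = Mcl-1 plus Noxa peptide wells and 100% = peptide-only wells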
* hit, by the source's call. Only some compounds are listed: those with a hit (about 1.8% of all), similar ones and a draw of the others.

Screening CSc1nnc(-c2ccncc2)n1/N=C/c1cn(-c2ccccc2)nc1-c1ccc(Cl)cc1 returned TLR9-MyD88 block -4.0, Mcl1-Bid inh -19.3, NOD2-RIPK2 inh 1.7 and Mcl1 Noxa PPI 5.3.
O=C(NCCc1ccccc1)C1CCN(S(=O)(=O)c2ccc(-c3nn[nH]n3)cc2)CC1 was read as Bim-Mcl-1 -3.0, TLR4 MyD88 comp 6.1, TLR9-MyD88 block -11.3, Mcl1-Bid inh 87.9*, NOD2-RIPK2 inh -10.8 and Mcl1 Noxa PPI 8.9.
For CCC1CCCCN1S(=O)(=O)c1ccc(-n2cnnn2)c(C)c1 (stereo not drawn) the results were TLR9-MyD88 block -6.8 and NOD2-RIPK2 inh -16.3.
`Nc1cc2nc[nH]c2cc1N` gave Bim-Mcl-1 8.0, TLR4 MyD88 comp 4.2, TLR9-MyD88 block -6.8, Mcl1-Bid inh -9.4, NOD2-RIPK2 inh -2.6 and Mcl1 Noxa PPI 74.3*.
Screening CC1(C)CC(=O)C(C=NCC2CCN(C(=O)Nc3ccc(Cl)c(Cl)c3)CC2)=C(O)C1 returned Bim-Mcl-1 -4.0, TLR4 MyD88 comp 9.7, TLR9-MyD88 block 1.7, Mcl1-Bid inh 10.9, NOD2-RIPK2 inh -3.1 and Mcl1 Noxa PPI -5.1.
`CN(C)C(=O)CN(C)S(=O)(=O)c1ccc(Cl)cc1` gave Bim-Mcl-1 0.0, TLR4 MyD88 comp -0.4, TLR9-MyD88 block -1.9, Mcl1-Bid inh -11.9, NOD2-RIPK2 inh -6.3 and Mcl1 Noxa PPI -14.6.
Cc1csc(NC(=O)c2cc(-c3ccco3)nc3ccccc23)n1 was read as Bim-Mcl-1 -2.0, TLR4 MyD88 comp -17.8, TLR9-MyD88 block -8.6, Mcl1-Bid inh 12.5, NOD2-RIPK2 inh -15.2 and Mcl1 Noxa PPI 98.7*.
Cc1ccc2nc(C)cc(C(=O)N3CCCC(CO)(Cc4ccccc4C)C3)c2c1 (stereo not drawn) was read as Bim-Mcl-1 -5.0, TLR4 MyD88 comp 9.6, TLR9-MyD88 block -2.0, Mcl1-Bid inh 15.9, NOD2-RIPK2 inh 2.1 and Mcl1 Noxa PPI 21.3.
`CCOC(=O)/C(=C/Nc1ccc(F)cc1)[N+](=O)[O-]` gave TLR9-MyD88 block -4.7, Mcl1-Bid inh -25.0, NOD2-RIPK2 inh 0.3 and Mcl1 Noxa PPI -12.4.
Screening COc1ccc(C(=O)c2c3ccc(C(F)(F)F)cc3[n+]([O-])n2CCCN)cc1 returned TLR9-MyD88 block 3.8 and NOD2-RIPK2 inh 0.0.
Screening CC(=O)NC(=O)Nc1sc(=S)n(C)c1C returned Bim-Mcl-1 41.0*, TLR4 MyD88 comp -7.3, TLR9-MyD88 block -2.4, Mcl1-Bid inh 1.2, NOD2-RIPK2 inh -5.0 and Mcl1 Noxa PPI 0.9.
Screening Cc1ccc(-c2cc(-c3ccccc3Cl)c(C#N)c(N)n2)o1 returned Bim-Mcl-1 1.0, TLR4 MyD88 comp 10.8, TLR9-MyD88 block -3.4, Mcl1-Bid inh 28.3, NOD2-RIPK2 inh 6.4 and Mcl1 Noxa PPI 60.1*.
`Cc1cc(SCC(=O)N/N=C/c2ccc(O)c(O)c2)c(C)cc1Br` gave Bim-Mcl-1 1.0, TLR4 MyD88 comp -2.3, TLR9-MyD88 block -7.2, Mcl1-Bid inh 23.4, NOD2-RIPK2 inh -4.5 and Mcl1 Noxa PPI 60.5*.
For CC1CCCCC1NC(=O)CN1CCC(NC(=O)C(C)(C)C)CC1 (stereo not drawn) the results were TLR9-MyD88 block -3.5 and NOD2-RIPK2 inh -0.9.
Screening O/N=C(\c1ccccc1)C(O)c1ccccc1 (stereo not drawn) returned TLR9-MyD88 block -3.2 and NOD2-RIPK2 inh -2.0.
COC(=O)c1sc(-c2ccc(Cl)cc2)cc1NC(=O)c1ccccc1C(=O)O was read as TLR9-MyD88 block 3.9, Mcl1-Bid inh 4.3, NOD2-RIPK2 inh -2.1 and Mcl1 Noxa PPI -17.9.
Screening COc1ccc(C(=O)/C=C/c2ccc(O)cc2)c(O)c1CC=C(C)C returned Bim-Mcl-1 0.0, TLR4 MyD88 comp -6.0, TLR9-MyD88 block 5.2, Mcl1-Bid inh -10.7, NOD2-RIPK2 inh 3.4 and Mcl1 Noxa PPI 0.2.
Screening S=c1[nH]nc(-c2cc(-c3ccccc3)n[nH]2)n1/N=C/C(Br)=C/c1ccccc1 returned Mcl1-Bid inh -93.0, NOD2-RIPK2 inh -4.0 and Mcl1 Noxa PPI 75.8*.
For O=C(Nc1nccs1)c1cc(-c2ccco2)nc2ccccc12 the results were Bim-Mcl-1 -8.0, TLR4 MyD88 comp -4.3, TLR9-MyD88 block -9.1, Mcl1-Bid inh -88.5, NOD2-RIPK2 inh -0.1 and Mcl1 Noxa PPI 81.3*.
For COc1ccccc1CNC(=O)COC(=O)c1nccnc1N the results were TLR9-MyD88 block -3.0 and NOD2-RIPK2 inh -11.7.
COc1ccc(OC)c(-n2c(N)c(C(=O)NCC3CCCO3)c3nc4ccccc4nc32)c1 (stereo not drawn) was read as Bim-Mcl-1 0.0, TLR4 MyD88 comp 9.0, TLR9-MyD88 block -16.9, Mcl1-Bid inh 92.9*, NOD2-RIPK2 inh -11.4 and Mcl1 Noxa PPI 14.8.
